Shown are actives, neighbours in structure and some others; about 7.5% of the full set was active somewhere.
FLuc modulator – firefly luciferase modulation, counter-screen for miR-21 project; P08659; purified FLuc, Km substrates, luminescence inhibition; Potency, µM (series often up to 57.5 µM), most hits filed as inhibitors; actives 6.9% (n = 360,000); note: nearly all actives have a fitted effect of over 55% in size
Target sequence (P08659 whole entry, looked up): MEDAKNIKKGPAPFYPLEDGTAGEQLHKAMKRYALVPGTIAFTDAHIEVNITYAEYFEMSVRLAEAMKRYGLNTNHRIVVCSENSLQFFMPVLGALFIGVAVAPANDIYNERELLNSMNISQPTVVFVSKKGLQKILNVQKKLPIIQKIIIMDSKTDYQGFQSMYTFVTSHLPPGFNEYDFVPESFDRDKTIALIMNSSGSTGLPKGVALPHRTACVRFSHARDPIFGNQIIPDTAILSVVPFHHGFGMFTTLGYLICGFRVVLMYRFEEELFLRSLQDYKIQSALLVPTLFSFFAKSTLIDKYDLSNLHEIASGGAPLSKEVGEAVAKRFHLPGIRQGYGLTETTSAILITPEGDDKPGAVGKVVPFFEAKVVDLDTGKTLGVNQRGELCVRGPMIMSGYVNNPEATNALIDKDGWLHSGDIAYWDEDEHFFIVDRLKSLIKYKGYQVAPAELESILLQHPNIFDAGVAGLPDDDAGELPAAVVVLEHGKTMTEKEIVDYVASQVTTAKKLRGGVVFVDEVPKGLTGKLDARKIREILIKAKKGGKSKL
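Biochemical qHTS of compounds, final roughly 60 µM downward over six points, against 10 nM purified firefly luciferase using Km concentrations of substrates (10 uM D-luciferin, 10 uM ATP) in Tris acetate pH 7.5 buffer; luminescence output.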
SMN2 splice enh – enhancers of SMN2 splice variant expression; Potency, µM (titrated, usually from 46.1 µM), usual class: activators; actives 2.8% (n = 210,000); HEK293 SMN2-luciferase splicing reporter, luminescence, 30-36 h; note: nearly all actives have a fitted effect of over 55% in size
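HEK293 cells carry an SMN2 […]–luciferase reporter in which exon 7 inclusion puts luciferase in frame. Cells were plated 10-12 h before compound addition, then incubated 30-36 h at 37C. ONE-Glo luminescence was read; sodium butyrate at 4.5 mM final served as control.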
Rab9 prom act – activates the Rab9 promoter; Huh7 Rab9 promoter-luciferase reporter, luminescence, 24 h; Potency, µM (top dose mostly 9.22 µM), most hits filed as activators; actives 2.8% (n = 320,000); AID 485297; note: nearly all actives have a fitted effect of over 60% in size
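Huh7 cells stably carrying Rab9 promoter–luciferase reporter, plated 1500 cells/well, compound added after 2 h and incubated 24 h at 37 °C; luciferase luminescence then read after 10 min with detection reagent.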
NPC1 promoter act – NPC1 promoter activation; Huh7 NPC1 promoter luciferase reporter, 24 h; actives 2.4% (n = 320,000); AID 485313; Potency, µM (series often up to 9.22 µM), usual class: activators; note: nearly all actives have a fitted effect of over 60% in size
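Quantitative HTS used a cell-based reporter: Huh7 cells stably bearing the NPC1 promoter upstream of luciferase were treated with compounds for 24 h, and promoter activation was read as luminescence.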
ELG1 genotox – genotoxicity induction in ELG1-luciferase HEK293T cells | actives 1.3% (n = 330,000) | Potency, µM (top dose mostly 46 µM), actives largely listed as activators | AID 504466 | HEK293T ELG1-luciferase reporter, luminescence, 16 h; note: nearly all actives have a fitted effect of over 60% in size
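Genotoxicity was scored as increased ELG1-luciferase reporter signal, measured by ONE-Glo luminescence (30 min, room temperature). Compound or vehicle exposure of the HEK293T reporter cells lasted 16 hr at 37°C.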
KinaseGlo FLuc – blocks Kinase-Glo luciferase, a counter-screen artifact; Kinase-Glo luciferase, ATP luminescence, 8 min; actives 0.28% (n = 200,000); Q27757; AID 1379; Potency, µM (titrated, usually from 38.3 µM), most hits filed as inhibitors; note: nearly all actives have a fitted effect of over 60% in size
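Inhibition of Kinase-Glo luciferase light generation was assessed at 10 uM ATP in pH 7.2 imidazole buffer, with luminescence measured after eight minutes at ambient temperature.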
A number is an active result; [ ] = dose if it differs, or a comment. Calls come from the whole dose curve; as a rule, active = well fitted curve in the direction sought with a large enough effect; inconclusive = small, poorly fitted or top-dose-only effect, or another doubt; inactive = no such curve, though single readings can be large; an effect the other way counts as inactive or inconclusive.

CC(NC(=O)CCc1nnc(-c2ccc(-c3ccccc3)cc2)o1)c1nc2ccccc2[nH]1 (stereo not given) was read as FLuc modulator 11µM, Rab9 prom act inactive, NPC1 promoter act inactive, ELG1 genotox inactive and KinaseGlo FLuc inactive.
`Cc1ccc(-c2nc3ccccc3s2)cc1NC(=S)NC(=O)c1cccc2ccccc12` gave FLuc modulator 11µM, SMN2 splice enh inconclusive, Rab9 prom act inactive, NPC1 promoter act inactive, ELG1 genotox inconclusive and KinaseGlo FLuc inactive.
Screening CCS(=O)(=O)Nc1cccc(-c2ccc3nnc(C)n3n2)c1 returned FLuc modulator inactive, SMN2 splice enh inactive, Rab9 prom act inactive, NPC1 promoter act inactive, ELG1 genotox inconclusive and KinaseGlo FLuc inactive.
For O=C(Nc1ccc2c(c1)CCCN2C(=O)c1cccs1)c1ccccc1C(F)(F)F the results were FLuc modulator inactive.
Screening O=C(CSc1nnc(CNC(=O)c2ccccc2)o1)NCC1CCCO1 (stereo not given) returned FLuc modulator inactive, Rab9 prom act inactive, NPC1 promoter act inactive and ELG1 genotox inactive.
Cc1cccc(CNc2ncnc3ccc(-c4ccc(C(=O)N(C)C)cc4)cc23)c1 was read as SMN2 splice enh inactive and KinaseGlo FLuc inactive.
`COc1ccc(C(=O)/C=C/Nc2cccc(C)n2)cc1OC` gave FLuc modulator 3.79µM, SMN2 splice enh 12.6µM, Rab9 prom act 2µM, NPC1 promoter act 2.24µM, ELG1 genotox inconclusive and KinaseGlo FLuc inactive.
For COc1ccc(NC(=O)c2cc(-c3cccs3)on2)cc1 the results were FLuc modulator inconclusive, Rab9 prom act inactive, NPC1 promoter act inactive and ELG1 genotox 16µM.
Cc1ccccc1C(=O)Nc1nncs1 was read as FLuc modulator inactive, SMN2 splice enh inactive, Rab9 prom act inactive, NPC1 promoter act inactive, ELG1 genotox inactive and KinaseGlo FLuc inactive.
For Cc1cc(C)c(NC(=O)COc2ccccc2C(=O)Nc2ccc3c(c2)oc2ccccc23)c(C)c1 the results were FLuc modulator 13µM, SMN2 splice enh inactive, Rab9 prom act inactive, NPC1 promoter act inactive, ELG1 genotox inactive and KinaseGlo FLuc inactive.
`CCCn1c(SCC(=O)NC2CC2)nnc1-c1cccs1` gave FLuc modulator inactive, Rab9 prom act inactive, NPC1 promoter act inactive and ELG1 genotox inactive.
For Cc1ccc2c(c1)C(=NC1CCCCC1)c1cc3ccccc3nc1-2 the results were FLuc modulator 15µM, SMN2 splice enh 2.8µM, Rab9 prom act inconclusive, NPC1 promoter act inactive, ELG1 genotox inconclusive and KinaseGlo FLuc inactive.
For CCn1nnc2sc3c(c2c1=O)CCC(C)C3 (stereo not given) the results were FLuc modulator 13µM, SMN2 splice enh inactive, Rab9 prom act inconclusive, NPC1 promoter act inconclusive, ELG1 genotox inactive and KinaseGlo FLuc inactive.
`CC1CCCN(C(=O)Cn2ncc3c([nH]c4ccccc43)c2=O)C1` (stereo not given) gave FLuc modulator inactive.
`CCC(C(=O)NCCc1c[nH]c2cc(OC)ccc12)c1ccccc1` (stereo not given) gave FLuc modulator inactive, Rab9 prom act inactive, NPC1 promoter act inactive and ELG1 genotox inactive.
`Cc1nc(SCC(=O)N(C)C2(C#N)CCCCC2)c2ccccc2n1` gave FLuc modulator 24µM, Rab9 prom act inactive, NPC1 promoter act inactive and ELG1 genotox inactive.
For COc1ccc(-c2cc(C(=O)NCCc3ccc(OC)c(OC)c3)c3ccccc3n2)cc1 the results were FLuc modulator 6.75µM and SMN2 splice enh inactive.
`COc1ccc(NC(=O)CSc2nnc(-c3ccc(C)cc3)o2)cc1` gave FLuc modulator inactive.
Screening CCOC(=O)c1c(NC(=O)COc2cccc(C)c2C)sc2c1CCC(CC)C2 (stereo not given) returned FLuc modulator inactive and SMN2 splice enh inactive.
O=c1c2ccccc2nc(/C=C/c2c[nH]c3ccccc23)n1CCO was read as FLuc modulator 10.7µM, Rab9 prom act inconclusive, NPC1 promoter act inconclusive, ELG1 genotox inactive and KinaseGlo FLuc inactive.
`O=C(CS(=O)(=O)c1ccccc1)c1cc2cc(F)ccc2oc1=O` gave FLuc modulator 1.9µM, Rab9 prom act inactive, NPC1 promoter act inactive and ELG1 genotox inactive.
Screening Cc1csc(NC(=O)Cc2ccc(F)cc2)n1 returned FLuc modulator inconclusive, Rab9 prom act 3.5µM, NPC1 promoter act inconclusive and ELG1 genotox inconclusive.
`CCOC(=O)c1c(Nc2ccccc2)sc(/C=C2\C=Nc3ccccc32)c1O` gave FLuc modulator inactive, SMN2 splice enh inactive, Rab9 prom act inactive, NPC1 promoter act inactive, ELG1 genotox inactive and KinaseGlo FLuc inactive.
For COc1ncnc2c1oc1ccccc12 the results were FLuc modulator 12µM, Rab9 prom act inactive, NPC1 promoter act inactive, ELG1 genotox inconclusive and KinaseGlo FLuc inactive.
For CCCCOC(=O)c1nnc(-c2ccccc2)o1 the results were FLuc modulator 12µM, Rab9 prom act inactive, NPC1 promoter act inactive and ELG1 genotox inactive.
For CN(C(=O)c1ccc(COc2ccccc2Cl)o1)c1ccccc1 the results were FLuc modulator inactive, Rab9 prom act inactive, NPC1 promoter act inactive and ELG1 genotox inactive.
For CC(=O)Nc1cccc(/C(C)=N/NC(=O)c2ccc(O)cc2)c1 the results were FLuc modulator inconclusive, SMN2 splice enh inactive, Rab9 prom act inactive, NPC1 promoter act inactive, ELG1 genotox inactive and KinaseGlo FLuc inactive.
CN1CCN(C(=O)c2cc3ccccc3cc2O)CC1 was read as FLuc modulator inactive, Rab9 prom act inactive, NPC1 promoter act inactive[1.84 µM] and ELG1 genotox inactive.
CC(C)(C)NC(=O)CSc1ncccc1-c1nc2ccccc2[nH]1 was read as FLuc modulator 24µM, Rab9 prom act inactive, NPC1 promoter act inactive and ELG1 genotox inactive.
Screening Cc1nc(S/C(=C/c2ccc(OCc3ccc(C(=O)O)cc3)cc2)C(=O)O)n[nH]1 returned FLuc modulator 26.9µM, SMN2 splice enh inactive, Rab9 prom act inactive, NPC1 promoter act inactive, ELG1 genotox inactive and KinaseGlo FLuc inactive.
`O=C(NCC(c1ccco1)N1CCCC1)c1cccc(S(=O)(=O)Nc2ccc(F)cc2)c1` (stereo not given) gave FLuc modulator inactive, Rab9 prom act inactive, NPC1 promoter act inactive and ELG1 genotox inactive.
For COc1ccccc1NC(=O)C1CCCN(S(=O)(=O)c2ccccc2)C1 (stereo not given) the results were FLuc modulator inactive, Rab9 prom act inactive, NPC1 promoter act inactive and ELG1 genotox inactive.
C/C(CC(=O)Nc1cc(C)ccn1)=N\NC(=O)c1cccc(C)c1 was read as FLuc modulator inactive, SMN2 splice enh inactive, Rab9 prom act inactive, NPC1 promoter act inactive, ELG1 genotox inactive and KinaseGlo FLuc inactive.

Screens deposited in PubChem by National Center for Advancing Translational Sciences (NCATS).
